Unmarked numbers belong to inactive results.
What was measured:
Test in all cases: log2 ratio of Biotin-Ahx-Ub-VS probe labelling (fragment/DMSO); higher = less target engagement (more negative = stronger competition), active = hit call of the paper (q ≤ 0.05, log2 ratio ≤ -1)
Details in all cases: compound concentration: 200 uM; treatment time: 3 h
OTUD6B = target: T1, OTUD6B (UniProt Q8N6M0)
T1 sequence (whole entry): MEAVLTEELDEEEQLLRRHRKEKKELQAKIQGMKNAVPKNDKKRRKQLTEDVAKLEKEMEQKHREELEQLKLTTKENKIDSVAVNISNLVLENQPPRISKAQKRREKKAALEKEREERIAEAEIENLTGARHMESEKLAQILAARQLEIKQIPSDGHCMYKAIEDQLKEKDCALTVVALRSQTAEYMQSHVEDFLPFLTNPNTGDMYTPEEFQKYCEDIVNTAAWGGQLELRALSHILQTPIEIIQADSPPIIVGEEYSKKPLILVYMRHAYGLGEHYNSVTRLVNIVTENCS
Summary of the method: (§1)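 Fragment (200 µM) or vehicle was incubated for 3 h with triplicate HEK293T lysate samples of 495 µg, which were then treated with Biotin-Ahx-Ub-VS at 0.5 µM final for 1 h. Labelled DUBs were enriched on NeutrAvidin, digested with LysC and trypsin, and analysed by diaPASEF LC-MS/MS. Values are average log2 fragment/vehicle ratios from an unpaired t-test on global-median-normalised Spectronaut label-free quantities, using proteins with ≥2 unique peptides.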

OTUD7B = target: T2, OTUD7B (UniProt Q6GQQ9)
T2 sequence (whole entry): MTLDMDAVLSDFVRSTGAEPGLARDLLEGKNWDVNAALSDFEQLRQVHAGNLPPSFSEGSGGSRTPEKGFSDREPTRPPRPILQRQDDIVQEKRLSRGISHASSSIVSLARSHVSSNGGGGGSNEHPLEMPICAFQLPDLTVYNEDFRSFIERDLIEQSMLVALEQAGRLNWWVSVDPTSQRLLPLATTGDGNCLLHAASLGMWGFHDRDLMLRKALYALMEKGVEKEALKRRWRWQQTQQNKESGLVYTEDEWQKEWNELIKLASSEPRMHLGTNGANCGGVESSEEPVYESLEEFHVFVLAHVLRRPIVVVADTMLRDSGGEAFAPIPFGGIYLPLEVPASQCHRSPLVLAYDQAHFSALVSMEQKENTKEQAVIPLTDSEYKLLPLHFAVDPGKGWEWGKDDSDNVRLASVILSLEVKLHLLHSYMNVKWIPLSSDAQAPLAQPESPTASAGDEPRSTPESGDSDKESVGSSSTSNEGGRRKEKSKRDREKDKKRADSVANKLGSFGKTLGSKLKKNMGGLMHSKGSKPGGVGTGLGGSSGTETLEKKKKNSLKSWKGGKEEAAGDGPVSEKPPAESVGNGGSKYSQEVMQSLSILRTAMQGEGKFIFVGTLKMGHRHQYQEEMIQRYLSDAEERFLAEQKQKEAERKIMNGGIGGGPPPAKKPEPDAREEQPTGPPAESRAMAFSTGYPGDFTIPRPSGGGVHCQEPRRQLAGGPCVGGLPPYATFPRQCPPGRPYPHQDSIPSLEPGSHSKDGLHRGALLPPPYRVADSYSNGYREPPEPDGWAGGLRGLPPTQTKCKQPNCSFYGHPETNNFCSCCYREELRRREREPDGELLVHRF
Summary of the method: as §1

PRPF8 = PRPF8 (UniProt Q6P2Q9)
Summary of the method: as §1

PSMD7 = target: T3, PSMD7 (UniProt P51665)
T3 sequence (whole entry): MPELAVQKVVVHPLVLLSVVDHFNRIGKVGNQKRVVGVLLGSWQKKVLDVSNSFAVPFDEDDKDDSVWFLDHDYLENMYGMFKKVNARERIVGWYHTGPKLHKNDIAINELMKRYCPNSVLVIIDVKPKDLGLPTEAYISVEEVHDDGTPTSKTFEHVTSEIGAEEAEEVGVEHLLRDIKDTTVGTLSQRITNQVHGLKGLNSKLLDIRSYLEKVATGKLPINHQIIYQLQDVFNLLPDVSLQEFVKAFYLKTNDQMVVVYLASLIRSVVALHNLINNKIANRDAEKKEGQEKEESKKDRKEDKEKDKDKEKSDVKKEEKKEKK
Summary of the method: as §1

UCHL1 = UCHL1 (UniProt P09936)
Chain of UCHL1 (P09936 whole entry, looked up): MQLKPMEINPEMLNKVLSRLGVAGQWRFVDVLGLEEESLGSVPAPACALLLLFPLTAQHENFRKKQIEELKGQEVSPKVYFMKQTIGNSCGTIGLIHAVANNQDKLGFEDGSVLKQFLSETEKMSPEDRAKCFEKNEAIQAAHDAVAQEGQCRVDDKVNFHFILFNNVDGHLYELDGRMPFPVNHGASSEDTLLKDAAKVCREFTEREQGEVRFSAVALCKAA
Summary of the method: as §1

UCHL3 = target: T4, UCHL3 (UniProt P15374)
T4 sequence (whole entry): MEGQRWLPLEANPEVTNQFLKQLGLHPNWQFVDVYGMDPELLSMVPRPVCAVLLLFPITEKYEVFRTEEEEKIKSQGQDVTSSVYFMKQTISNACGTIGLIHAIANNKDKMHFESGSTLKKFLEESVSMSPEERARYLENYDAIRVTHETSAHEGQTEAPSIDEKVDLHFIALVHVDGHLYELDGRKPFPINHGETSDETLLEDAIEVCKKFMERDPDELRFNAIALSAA
Summary of the method: as §1

UCHL5 = target: T5, UCHL5 (UniProt Q9Y5K5)
T5 sequence (whole entry): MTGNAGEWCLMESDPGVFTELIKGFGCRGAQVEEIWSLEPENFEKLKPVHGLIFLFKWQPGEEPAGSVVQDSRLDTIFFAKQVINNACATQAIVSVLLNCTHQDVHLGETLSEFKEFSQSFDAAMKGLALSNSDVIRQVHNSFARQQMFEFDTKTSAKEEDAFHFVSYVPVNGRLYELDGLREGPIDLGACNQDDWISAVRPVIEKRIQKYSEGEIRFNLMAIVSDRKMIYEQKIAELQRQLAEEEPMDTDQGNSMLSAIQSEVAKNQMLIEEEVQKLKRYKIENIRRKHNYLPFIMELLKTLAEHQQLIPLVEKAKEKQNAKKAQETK
Summary of the method: as §1

USP10 = USP10 (UniProt Q14694)
Chain of USP10 (Q14694 whole entry): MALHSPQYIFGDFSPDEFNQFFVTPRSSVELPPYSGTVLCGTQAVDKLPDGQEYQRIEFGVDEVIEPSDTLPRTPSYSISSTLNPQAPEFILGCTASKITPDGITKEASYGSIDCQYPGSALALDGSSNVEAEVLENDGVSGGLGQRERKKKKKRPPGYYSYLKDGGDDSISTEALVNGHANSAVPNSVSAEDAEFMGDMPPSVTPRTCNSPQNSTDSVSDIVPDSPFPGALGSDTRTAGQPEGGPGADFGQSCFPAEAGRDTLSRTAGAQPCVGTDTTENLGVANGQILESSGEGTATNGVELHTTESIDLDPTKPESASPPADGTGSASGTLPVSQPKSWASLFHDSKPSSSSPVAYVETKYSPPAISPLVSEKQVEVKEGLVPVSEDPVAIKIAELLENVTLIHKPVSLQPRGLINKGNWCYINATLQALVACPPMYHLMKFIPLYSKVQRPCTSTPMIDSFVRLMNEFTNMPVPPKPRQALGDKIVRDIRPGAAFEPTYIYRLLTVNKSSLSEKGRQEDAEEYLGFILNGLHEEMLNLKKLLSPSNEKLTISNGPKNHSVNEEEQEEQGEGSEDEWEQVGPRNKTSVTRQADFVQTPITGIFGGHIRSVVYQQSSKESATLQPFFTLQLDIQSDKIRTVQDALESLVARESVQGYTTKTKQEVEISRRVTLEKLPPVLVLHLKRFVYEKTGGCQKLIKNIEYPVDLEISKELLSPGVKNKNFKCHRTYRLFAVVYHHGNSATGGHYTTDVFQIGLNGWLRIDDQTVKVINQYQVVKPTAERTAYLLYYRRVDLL
Summary of the method: as §1

USP15 = target: T6, USP15 (UniProt Q9Y4E8)
T6 sequence (whole entry): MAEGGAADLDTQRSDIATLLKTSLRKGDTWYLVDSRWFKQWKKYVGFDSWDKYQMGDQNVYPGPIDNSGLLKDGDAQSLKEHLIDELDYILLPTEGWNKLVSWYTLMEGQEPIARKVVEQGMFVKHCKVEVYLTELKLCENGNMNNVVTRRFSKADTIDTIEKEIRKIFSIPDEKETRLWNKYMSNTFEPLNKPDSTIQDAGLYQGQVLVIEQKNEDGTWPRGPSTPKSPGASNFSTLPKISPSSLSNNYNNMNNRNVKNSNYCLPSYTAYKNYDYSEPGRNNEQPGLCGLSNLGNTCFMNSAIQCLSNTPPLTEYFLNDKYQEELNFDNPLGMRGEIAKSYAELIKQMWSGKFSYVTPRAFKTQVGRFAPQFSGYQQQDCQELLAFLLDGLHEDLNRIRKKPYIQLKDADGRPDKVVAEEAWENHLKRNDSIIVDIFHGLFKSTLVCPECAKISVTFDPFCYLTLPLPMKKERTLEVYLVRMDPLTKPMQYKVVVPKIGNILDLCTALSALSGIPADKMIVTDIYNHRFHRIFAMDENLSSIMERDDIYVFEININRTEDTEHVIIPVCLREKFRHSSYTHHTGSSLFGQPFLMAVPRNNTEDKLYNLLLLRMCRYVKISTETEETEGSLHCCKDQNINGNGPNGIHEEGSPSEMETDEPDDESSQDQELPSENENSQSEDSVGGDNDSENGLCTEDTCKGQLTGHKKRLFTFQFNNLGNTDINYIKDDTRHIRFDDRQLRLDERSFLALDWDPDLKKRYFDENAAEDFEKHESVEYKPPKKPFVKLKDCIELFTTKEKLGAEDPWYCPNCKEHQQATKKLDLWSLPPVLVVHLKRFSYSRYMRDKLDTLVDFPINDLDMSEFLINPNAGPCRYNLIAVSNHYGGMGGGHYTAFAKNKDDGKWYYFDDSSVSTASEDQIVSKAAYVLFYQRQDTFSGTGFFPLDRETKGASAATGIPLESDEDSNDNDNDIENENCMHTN
Summary of the method: as §1

USP16 = USP16 (UniProt Q9Y5T5)
Chain of USP16 (Q9Y5T5 whole entry, looked up): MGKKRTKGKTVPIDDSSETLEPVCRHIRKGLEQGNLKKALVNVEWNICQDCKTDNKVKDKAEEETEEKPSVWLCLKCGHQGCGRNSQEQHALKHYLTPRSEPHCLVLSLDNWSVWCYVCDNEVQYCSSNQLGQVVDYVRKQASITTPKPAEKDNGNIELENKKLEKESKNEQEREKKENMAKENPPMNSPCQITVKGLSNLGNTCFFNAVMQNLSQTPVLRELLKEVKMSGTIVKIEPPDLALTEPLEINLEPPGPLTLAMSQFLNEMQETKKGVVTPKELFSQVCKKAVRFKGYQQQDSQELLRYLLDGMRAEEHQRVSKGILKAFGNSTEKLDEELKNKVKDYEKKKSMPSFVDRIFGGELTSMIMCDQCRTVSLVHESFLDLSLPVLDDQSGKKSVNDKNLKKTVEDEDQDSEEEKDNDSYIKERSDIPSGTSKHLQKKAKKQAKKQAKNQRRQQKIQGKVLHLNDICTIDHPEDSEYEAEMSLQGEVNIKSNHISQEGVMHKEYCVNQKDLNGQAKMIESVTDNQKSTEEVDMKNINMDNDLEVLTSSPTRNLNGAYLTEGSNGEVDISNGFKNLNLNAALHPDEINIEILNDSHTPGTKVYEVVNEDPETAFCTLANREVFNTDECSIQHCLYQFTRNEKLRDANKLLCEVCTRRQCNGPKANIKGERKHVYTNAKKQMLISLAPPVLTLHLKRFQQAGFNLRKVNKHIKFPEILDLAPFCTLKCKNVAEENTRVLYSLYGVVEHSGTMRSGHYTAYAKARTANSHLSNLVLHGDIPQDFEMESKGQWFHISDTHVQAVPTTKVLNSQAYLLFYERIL
Summary of the method: as §1

O=C(CCl)N1CCN(c2nc3ccccc3o2)CC1
log2 ratio of Biotin-Ahx-Ub-VS probe labelling (OTUD6B): -0.147 | log2 ratio of Biotin-Ahx-Ub-VS probe labelling (OTUD7B): -0.25 | log2 ratio of Biotin-Ahx-Ub-VS probe labelling (PRPF8): 0.299 | log2 ratio of Biotin-Ahx-Ub-VS probe labelling (PSMD7): -0.247 | log2 ratio of Biotin-Ahx-Ub-VS probe labelling (UCHL1): -1.49 (active) | log2 ratio of Biotin-Ahx-Ub-VS probe labelling (UCHL3): -0.125 | log2 ratio of Biotin-Ahx-Ub-VS probe labelling (UCHL5): -0.319 | log2 ratio of Biotin-Ahx-Ub-VS probe labelling (USP10): -0.131 | log2 ratio of Biotin-Ahx-Ub-VS probe labelling (USP15): -0.407 | log2 ratio of Biotin-Ahx-Ub-VS probe labelling (USP16): -0.379

— the supplement of paper PMC11732987, “Enantioselective OTUD7B fragment discovery through chemoproteomics screening and high-throughput optimisation” (Communications Chemistry, 2025)
